Hit rate of the full screen: of about 31,000 sequences, about 1,400 (4.5%) were called active.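 The calls were made as follows: active = median seed-adjusted z-score above 1 or below -1; inactive = the rest.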 The sample as a whole holds a higher share of actives than the screen did.
Test: Novel Modifiers of Survival Motor Neuron (SMN) Protein: Gene Identification via Genome-wide siRNA Screen;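 also: luminescence tracks full-length SMN protein made from the SMN2 reporter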
Conditions: HEK293T SMN2-luciferase reporter, siRNA knockdown, 72 h; actives lie on both sides
In short: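 HEK293T cells stably expressing an SMN2 splicing/cDNA-luciferase reporter were reverse-transfected with a druggable-genome siRNA library and read by luminescence at 72 hours; hits defined by MAD score above 1.0 or below -1.0.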
In the case of GACACCUUCUUAGACGAUATT against AMPD1, the median seed-adjusted z-score is reported as 0.378 (inactive).
In the case of GAUGCAUCAUCUGAAUAAATT against CPA6, the median seed-adjusted z-score is reported as 0.343 (inactive).
In the case of GAGUGGAAAUUUCACCUAUTT against IFNAR2, the median seed-adjusted z-score is reported as -0.219 (inactive).
With GGAUCCUACUGGUAAAACUTT against NUDT5 the median seed-adjusted z-score was 0.228 (inactive).
With CAAUGUUACCAAAACCGAATT against ACVR1C the median seed-adjusted z-score was -0.0005 (inactive).
For CGUUGUUUUUGAGCACGUUTT against LMBR1, the median seed-adjusted z-score was 0.236 (inactive).
For CUCCAUUCCUGGUAUAGAATT against XRCC5, the median seed-adjusted z-score was -1.11 (active).
For GCUUUAGAGUUCCAUAUGATT against PIK3CG, the median seed-adjusted z-score was 0.576 (inactive).
With GAAAAUCGAAAGACUAAAATT against UTP11L the median seed-adjusted z-score was -0.755 (inactive).
For CCGAAUGAAUGGUGAUAAATT against TUSC3, the median seed-adjusted z-score was 0.138 (inactive).
With GGAGCAACAUUAUAGUCAATT against TGS1 the median seed-adjusted z-score was -0.564 (inactive).
For GUUCCUUAUUGUUAAGGUATT against PCDHB10, the median seed-adjusted z-score was -0.09 (inactive).
With GCGACCAACUGAUUGUCGATT against PTPRZ1 the median seed-adjusted z-score was 1.73 (active).
In the case of CCCUAUCAAUUUCUAUGGATT against MPP4, the median seed-adjusted z-score is reported as 0.13 (inactive).
With CAAAGACUCUGGAAUGAAUTT against PRICKLE2 the median seed-adjusted z-score was -1.12 (active).
In the case of ACAAUAAGCUGGACCUCUATT against TLR9, the median seed-adjusted z-score is reported as -0.0834 (inactive).
In the case of CAUCGAGGGUCAUACUAUUTT against POLR2A, the median seed-adjusted z-score is reported as -3.81 (active).
For GAACUAGGAUUUCAUAGCATT against LGR5, the median seed-adjusted z-score was 0 (inactive).
With GGAACAUUUUUGACGGAUUTT against SCN8A the median seed-adjusted z-score was 0 (inactive).
For GCGGCAAGGGUUUCAAGCATT against FIZ1, the median seed-adjusted z-score was 0.154 (inactive).
With GUCCUAUCACCGUAUCUUATT against SF3B4 the median seed-adjusted z-score was -2.56 (active).
For CGACAAGUUGAAGACCAUATT against CRMP1, the median seed-adjusted z-score was -0.354 (inactive).
In the case of GGACAAGAUUGGUGGGUUATT against PEX1, the median seed-adjusted z-score is reported as 0.227 (inactive).
In the case of GCAACUUCCUAGAACUGUUTT against PCYT1B, the median seed-adjusted z-score is reported as 0.177 (inactive).
With GAACUAAUCAGGAAGCUUATT against DHX40 the median seed-adjusted z-score was -0.75 (inactive).
In the case of GCAGGUACAUGUCUUGUCUTT against SPRY2, the median seed-adjusted z-score is reported as 0.148 (inactive).
In the case of CAAAAGUGUAUAUAAACUUTT against NDUFS6, the median seed-adjusted z-score is reported as -0.0128 (inactive).
With GAACUGUCGGCGGAACAUUTT against MFAP3L the median seed-adjusted z-score was 1.03 (active).
In the case of GCAUGACGACUGAACUGAUTT against MDH1B, the median seed-adjusted z-score is reported as -1.13 (active).
With GAGAUUCAAAGAAUAGUAATT against RASSF6 the median seed-adjusted z-score was -0.592 (inactive).
For GAUCAGGAGUCCUUCAAUATT against RAB1A, the median seed-adjusted z-score was 0.395 (inactive).
For GGAACGGGCUGGAGUUAAATT against FUBP1, the median seed-adjusted z-score was -1.52 (active).
For CUGUCCGUAUGAUUACAAATT against ZFAND5, the median seed-adjusted z-score was 0.0289 (inactive).
With GGAUGAUGUGAACUACAAATT against PTDSS1 the median seed-adjusted z-score was -0.76 (inactive).
In the case of AGUACUUCCUGACGAUGGATT against CST6, the median seed-adjusted z-score is reported as -0.237 (inactive).
In the case of CAGCAACCAGAGGAGUAUATT against TCF20, the median seed-adjusted z-score is reported as 0.392 (inactive).
For CAUCCAGUCUGUAUACGAATT against ACLY, the median seed-adjusted z-score was 0.478 (inactive).
In the case of GGAAGGCAUUACUCACUUATT against SIRT3, the median seed-adjusted z-score is reported as -0.341 (inactive).
In the case of GCCCUAGAAAGGUCACUGATT against AKR1CL1, the median seed-adjusted z-score is reported as 0.488 (inactive).
With GAGGUACGCUGGUUCUACATT against DDHD1 the median seed-adjusted z-score was 0 (inactive).
With GGAGCAUUCUCAUUCGAGATT against CSTF3 the median seed-adjusted z-score was 0.0879 (inactive).
With GAACAGAUCCGGAAGAAGATT against NR1H2 the median seed-adjusted z-score was 0.069 (inactive).
In the case of GGUAUCACCUAUACAGAAATT against FKBP11, the median seed-adjusted z-score is reported as -0.085 (inactive).
In the case of GAAUAAGUGACUAUCCAAATT against SENP2, the median seed-adjusted z-score is reported as 0 (inactive).
In the case of GCCCAUUUCAUCAACCUGATT against PRDM15, the median seed-adjusted z-score is reported as 0.258 (inactive).
In the case of GGAACAGCACAGAACAGCATT against ARID5A, the median seed-adjusted z-score is reported as 0.0642 (inactive).
For ACAUCUAUUUGUGACCUUATT against NHLH2, the median seed-adjusted z-score was 0 (inactive).
With GGAUUACAGUGUCCAAAGATT against ADRA1A the median seed-adjusted z-score was -1.06 (active).
For CGUCUAUACUUACAAGCUUTT against SF3B3, the median seed-adjusted z-score was -2.53 (active).
In the case of GAAGCGGCAUUAGCAGAGATT against ISOC1, the median seed-adjusted z-score is reported as 0.104 (inactive).
In the case of GGAUGUAUUGUCGCCUGUATT against RENBP, the median seed-adjusted z-score is reported as 0.587 (inactive).
With CAAGGAGUUUUACCCAGUATT against CYP4Z1 the median seed-adjusted z-score was -0.139 (inactive).
In the case of GGCUAUAUCGUCACAAUGATT against ABCA4, the median seed-adjusted z-score is reported as -1.09 (active).
With CCUUCGAGCUGCUAUUAAUTT against TLR10 the median seed-adjusted z-score was -0.363 (inactive).
For GAAGGGCUCUUUCACAGCUTT against ADAMTS13, the median seed-adjusted z-score was -0.276 (inactive).
For CGAGAGGGCUGUUUCCAAATT against LIMS3, the median seed-adjusted z-score was -0.078 (inactive).
With UCAUAAUUAUCUCACCAGATT against MEOX2 the median seed-adjusted z-score was 1.36 (active).
For GCAGGAGUUUGUUUAAUGATT against UGT1A10, the median seed-adjusted z-score was 0.286 (inactive).
In the case of GGGCCGAACUGAAAUACGATT against FGD2, the median seed-adjusted z-score is reported as 0.0293 (inactive).
In the case of GAAAGUGCUCGGUGCCUUUTT against HBB, the median seed-adjusted z-score is reported as -0.151 (inactive).
For CUAUAAAUGUAAACGAUGUTT against ZNF442, the median seed-adjusted z-score was 1.06 (active).
In the case of ACGGCUCUGUGGACACAGATT against GPR78, the median seed-adjusted z-score is reported as 0.607 (inactive).
In the case of CGAUGGGUCUGUGCACAAATT against TGM2, the median seed-adjusted z-score is reported as 0.413 (inactive).
For CAACCAACAUUUACAUAUUTT against OPRK1, the median seed-adjusted z-score was -1.08 (active).
For CCGCUGAACCUGUUGAAGATT against SGMS2, the median seed-adjusted z-score was -0.492 (inactive).
With GCAUAUUCCGGUGAUAACUTT against RAB6C the median seed-adjusted z-score was -1.08 (active).
For AGGCCGUGCUCUUCACCUATT against FAAH, the median seed-adjusted z-score was 0.373 (inactive).
In the case of AAACAAUGGUUUGUGCAAATT against UCRC, the median seed-adjusted z-score is reported as -0.93 (inactive).
With AUACAGAUGAUAAACCAUUTT against ZBTB34 the median seed-adjusted z-score was 0.0298 (inactive).

Reference: PubChem BioAssay AID1347426 (Functional Genomics Laboratory (NCATS/FGL), 2020)
